In ChEMBL document CHEMBL3988442, “University of Dundee, Small-Polar-MMV Screening Library” (2021):
Hit rate of the full screen: of about 48,000 compounds, about 13,000 (27%) showed an effect of 50% or more. Some of the results follow.

These compounds were tested on Wolbachia pipientis (assay: Anti-Wolbachia Cell-Based Screen). Conditions: 5 µM.
Assay type: functional
Parameters: scale not given: in the data most compounds retested in dose-response had high values

Structure (SMILES) | Percent Effect [%]
Cc1cc(CN(C)Cc2cnc3c(c2)c(C)nn3C)no1 | -2.389
CC(=O)N(CCc1ccccc1)CC(=O)NC1(C#N)CC1 | -30.59
CC[C@H](C)[C@H](N)C(=O)N1CC(=O)c2sc(NCc3ccccc3)nc2C1 | 97.62
O=C(NCCCO)Nc1cccc(C[S+]([O-])Cc2ccccc2)c1 (stereo unspecified) | -4.621
COC(=O)C(NC(=O)c1ccc(C)cc1C)c1cccnc1 (stereo unspecified) | 2.23
COc1cccc2c1OCC(CNC(=O)CNC(N)=O)C2 (stereo unspecified) | -0.3476
CN(C)C1CCCN(C(=O)NCCNC(=O)C2CCCCC2)C1 (stereo unspecified) | 2.915
O=C1NCCCCC1Sc1ccc(F)c(F)c1 (stereo unspecified) | 87.86
Cc1ccc(C(=O)N(C)CCNS(C)(=O)=O)cc1Br | -2.447
Cn1nc(C(=O)N2CCC(Oc3ccc(C#N)cn3)CC2)ccc1=O | 4.281
COC(=O)c1cccc(S(=O)(=O)Nc2ccc(Cl)c(C(N)=O)c2)c1 | -9.655
CCc1ccc(CCC(=O)N2CCOCC2c2ncon2)cc1 (stereo unspecified) | 5.794
O=C1NCC(C(=O)Nc2ncc(Cc3ccccc3F)s2)N1 (stereo unspecified) | 80.55
CCOCC1CN(C(=O)N(C)C)Cc2nn(C)cc21 (stereo unspecified) | -8.201
COC[C@@]12CCC[C@@H]1CN(C(=O)CN(C)C)C2.O=C(O)C(F)(F)F | 107.5
CC(C1CCN(Cc2c(Cl)cncc2Cl)CC1)N1CCN(C)CC1 (stereo unspecified) | -10.06
CC(=O)Nc1nc(-c2ccccc2)c[nH]1 | -21.73
Cc1noc(C)c1C(=O)N1CCC2(CCc3ccccc3C(=O)N2)C1 (stereo unspecified) | 127.4
CC(C)c1cc(-c2nn3c(C(C)C)nnc3s2)[nH]n1 | -17.87
CCNC(=O)N1CCCCC1CCNS(C)(=O)=O (stereo unspecified) | -13.96
COCc1nn(C(C)C)c2c1CCN(Cc1ccc(C)s1)C2.O=C(O)C(F)(F)F | 2.652
N#Cc1cnc(NC2CCN(C(=O)C3CCCCC3)CC2)c(Cl)c1 | 1.1

Structure (SMILES) | Percent Effect [%]
CN(C)C(=O)CO[C@H]1CO[C@@]2(CCN(S(C)(=O)=O)C2)C1 | -10.41
N#Cc1cccn(CCOc2ccc(Cl)cc2)c1=O | 1.787
CCc1nc(C2CCCN2C(=O)CCc2nc(C3CC3)no2)no1 (stereo unspecified) | 115.8
Cc1cc(Nc2ccc3c(c2)CC(=O)N3)nc(C(C)C)n1 | 5.406
N#Cc1ccc(NCCC2CCN(CC(F)(F)F)CC2)nc1 | -12.29
Cc1ccc(N2CCCC(NCCCS(C)(=O)=O)C2)nn1 (stereo unspecified) | 0.9171
CC(=O)N1CCN(CCNc2ncc(Br)cc2C)CC1 | 3.175
O=C(C1CC=CC1)N1CCc2ncnc(-c3ccncc3)c2CC1 | 8.097
Cc1ccnc(OC[C@]23COC[C@H]2CN(C(=O)C2=CCCCC2)C3)n1 | 104.7
CC1C(=O)Nc2cccnc2N1S(=O)(=O)c1cc(F)cc(F)c1 (stereo unspecified) | -12.84
COC(=O)c1ccc(S(=O)(=O)N2CCCn3ncnc32)s1 | 103.1
COc1ccc2c(c1)CN(CC1CC1)C(=O)CCN2CC(C)(C)O | 98.75
Fc1cccc(CNc2cncc(-n3cccn3)n2)c1 | 9.755
Cn1c(CN2CCCC2c2noc(C3CC3)n2)cc(=O)n(C)c1=O (stereo unspecified) | -13.43
O=C(O)c1nn(CC2CC2)c2c1CN(S(=O)(=O)c1cccnc1)CC2 | -14.04
CC(C)c1cc(NC(=O)c2ccc(NC3CC3)nc2)[nH]n1 | -1.016
Cc1nc(CN(C)Cc2cn[nH]c2-c2ccc(F)cc2)c[nH]1 | 20.15
O=S1(=O)CCC(c2nc(-c3cccc(Br)c3)no2)C1 (stereo unspecified) | -8.148
Cn1ncc2c(N3CCC(CCO)CC3)nc(C(C)(C)C)nc21 | -3.712
CN(C)CCN1CC2(CCN(C(=O)c3cnccn3)CC2)OC1=O | -7.77
CN(Cc1ccc(Cl)s1)C(=O)NCc1nnc2n1CCC2 | 3.09
COc1ccc(CN(C(=O)C2CCCS2)c2ccncc2)cc1 (stereo unspecified) | -11.82

Structure (SMILES) | Percent Effect [%]
Cn1cc(C(=O)NCC2CCN(C(=O)NC3CCCCC3)CC2)cn1 | 90.75
CC(=O)N1CCC(C(=O)NCCN2CCCC(C)C2)CC1 (stereo unspecified) | 4.421
Cc1ccc(C(=O)Nc2cn[nH]c2)cn1 | 2.995
COC(C)(C)C(=O)N[C@H]1CN(c2nccnc2N(C)C)C[C@@H]1C(C)C | 9.529
CCc1noc(C)c1C(=O)N1CCCC1Cn1cc(C)cn1 (stereo unspecified) | 5.124
COC1CCN(C(=O)Nc2cc(C(F)(F)F)c[nH]c2=O)CC1 | 107.9
COc1c(CNCc2cccnc2OC(C)C)c(C(C)C)nn1C | 2.472
CO[C@@H]1CO[C@@]2(CCCN(C(=O)C3CC=CC3)C2)C1 | 95.67
CC(=O)N(Cc1ncc(C)o1)C1CCN(CCCc2cnn(C)c2)C1 (stereo unspecified) | 5.261
Cc1c[nH]nc1C1CN(c2ncccn2)CCO1 (stereo unspecified) | 139.2
Cl.Cl.OC(CN1CCN(Cc2ccc(F)cc2)CC1)C1CC1 (stereo unspecified) | -6.832
CC(C)c1noc(-c2ccc(N(C)C3CCOCC3)nc2)n1 | 4.725
Cn1ccnc1CN1CCN(CC2CC2)[C@@H]2CS(=O)(=O)C[C@@H]21 | 106.1
O=C(N1CCCC(n2cncn2)C1)C1(c2cccc(F)c2)CCC1 (stereo unspecified) | 131.6
Cc1cc(CNc2ccc(C(=O)N3CCCC(C)C3)cc2C)no1 (stereo unspecified) | 0.152
CCc1nnc2n1CC(CNCc1nc(-c3ccsc3)no1)CC2 (stereo unspecified) | -16.4
Nc1nc2nc(C3CCN(C(=O)c4cscn4)C3)ccc2s1 (stereo unspecified) | 104
CC1N(CC2CC2)C(=O)COC12CCN(Cc1nccs1)CC2.O=C(O)C(F)(F)F (stereo unspecified) | -4.952
CCOc1ccc(S(=O)(=O)Nc2cnc(OC)nc2OC)cc1 | -50.06
CC(C)CCN1C[C@H]2C[C@H](C(=O)NCC(C)C)[C@@H](C1)O2.O=C(O)C(F)(F)F | 100.1
CCOc1nnc(CN2CCC(N(C)Cc3noc(C)n3)C2)s1 (stereo unspecified) | 5.667
Cc1nccc(N[C@H]2CN(CCS(C)(=O)=O)C[C@@H]2C2CC2)n1 | -10.57
